# Laboratory results published in article PMC5540273 (PLoS ONE, 2017).
# “And” between values parts separate entries of the source, which are not always exact repeats. Equal values may be shown once. Read-outs that look alike come from different tables or passages of the source.
# Assays:
# PRKCI = details: concentration: 1 μM, replicates: in singlicate, n = 1
# PRKCQ = details: concentration: 1 μM, replicates: in singlicate, n = 1
# PRKD1 = details: concentration: 1 μM, replicates: in singlicate, n = 1
# PRKD2 = details: concentration: 1 μM, replicates: in singlicate, n = 1
# PRKD3 = details: concentration: 1 μM, replicates: in singlicate, n = 1
# PRKG1 = details: concentration: 1 μM, replicates: in singlicate, n = 1
# PRKG2 = details: concentration: 1 μM, replicates: in singlicate, n = 1
# PRKR = test system: T1, PRKR; details: concentration: 1 μM, replicates: in singlicate, n = 1
# T1 construct: gene EIF2AK2
# PRKX = details: concentration: 1 μM, replicates: in singlicate, n = 1
# PRP4 = details: concentration: 1 μM, replicates: in singlicate, n = 1
# PYK2 = test system: T2, PYK2; details: concentration: 1 μM, replicates: in singlicate, n = 1
# T2 construct: gene PTK2B
# QSK = details: concentration: 1 μM, replicates: in singlicate, n = 1
# RAF1 = details: concentration: 1 μM, replicates: in singlicate, n = 1
# RET = details: concentration: 1 μM, replicates: in singlicate, n = 1
# RIOK1 = details: concentration: 1 μM, replicates: in singlicate, n = 1
# RIOK2 = details: concentration: 1 μM, replicates: in singlicate, n = 1
# RIOK3 = details: concentration: 1 μM, replicates: in singlicate, n = 1
# RIPK1 = details: concentration: 1 μM, replicates: in singlicate, n = 1
# RIPK2 = details: concentration: 1 μM, replicates: in singlicate; n = 1
# RIPK4 = details: concentration: 1 μM, replicates: in singlicate, n = 1
# 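Also: KINOMEscan kinase panel screen.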
structure (smiles),measurement,setting,value
COc1cc2c(cc1OC[C@@H](O)CO)ncc1c3ccc(C#N)cc3[nH]c21,%Inh,PRKCI,0%
same,%Inh,PRKCQ,0%
same,%Inh,PRKD1,0%
same,%Inh,PRKD2,0%
same,%Inh,PRKD3,0%
same,%Inh,PRKG1,0%
same,%Inh,PRKG2,0%
same,%Inh,PRKR,0%
same,%Inh,PRKX,0%
same,%Inh,PRP4,9%
same,%Inh,PYK2,0%
same,%Inh,QSK,8%
same,%Inh,RAF1,21%
same,%Inh,RET,52%
same,%Inh,RIOK1,65%
same,%Inh,RIOK2,0%
same,%Inh,RIOK3,76%
same,%Inh,RIPK1,0%
same,%Inh,RIPK2,0%
same,%Inh,RIPK4,0%
CN(C(=O)c1ccc(-c2cc(-c3c[nH]nc3-c3ccccn3)ccn2)cc1)C1CCOCC1 [GW810083],%Inh,PRKCI,18%
same,%Inh,PRKCQ,0%
same,%Inh,PRKD1,10%
same,%Inh,PRKD2,0%
same,%Inh,PRKD3,0%
same,%Inh,PRKG1,0%
same,%Inh,PRKG2,10%
same,%Inh,PRKR,0%
same,%Inh,PRKX,0%
same,%Inh,PRP4,0%
same,%Inh,PYK2,0%
same,%Inh,QSK,0%
same,%Inh,RAF1,0%
same,%Inh,RET,17%
same,%Inh,RIOK1,54%
same,%Inh,RIOK2,0%
same,%Inh,RIOK3,33%
same,%Inh,RIPK1,0%
same,%Inh,RIPK2,0%
same,%Inh,RIPK4,69%
COc1ccc(S(=O)(=O)NC2CCN(c3cc(C)nc(Nc4cccc(C#N)c4)n3)CC2)cc1.O=C(O)C(F)(F)F [GSK1653539],%Inh,PRKCI,3%
same,%Inh,PRKCQ,0%
same,%Inh,PRKD1,60%
same,%Inh,PRKD2,19%
same,%Inh,PRKD3,48%
same,%Inh,PRKG1,0%
same,%Inh,PRKG2,0%
same,%Inh,PRKR,1%
same,%Inh,PRKX,0%
same,%Inh,PRP4,3%
same,%Inh,PYK2,1%
same,%Inh,QSK,6%
same,%Inh,RAF1,0%
same,%Inh,RET,0%
same,%Inh,RIOK1,5%
same,%Inh,RIOK2,0%
same,%Inh,RIOK3,0%
same,%Inh,RIPK1,5%
same,%Inh,RIPK2,0%
same,%Inh,RIPK4,0%
NCCNS(=O)(=O)c1ccc(-c2ccnc3[nH]ccc23)cc1 [GSK977617],%Inh,PRKCI; 1 µM,56% and 47%
same,%Inh,PRKCQ; 1 µM,86% and 70%
same,%Inh,PRKD1; 1 µM,49% and 33%
same,%Inh,PRKD2; 1 µM,51% and 23%
same,%Inh,PRKD3; 1 µM,45% and 33%
same,%Inh,PRKG1; 1 µM,97.6% and 96.7%
same,%Inh,PRKG2; 1 µM,98.6% and 98%
same,%Inh,PRKR; 1 µM,52% and 42%
same,%Inh,PRKX; 1 µM,94.7% and 92.2%
same,%Inh,PRP4; 1 µM,28% and 20%
same,%Inh,PYK2; 1 µM,31% and 21%
same,%Inh,QSK; 1 µM,6% and 15%
same,%Inh,RAF1; 1 µM,2% and 0%
same,%Inh,RET; 1 µM,28% and 19%
same,%Inh,RIOK1; 1 µM,91.4%
same,%Inh,RIOK2; 1 µM,93.8% and 88%
same,%Inh,RIOK3; 1 µM,78% and 84%
same,%Inh,RIPK1; 1 µM,9% and 8%
same,%Inh,RIPK2,0%
same,%Inh,RIPK4; 1 µM,50% and 29%
O=C(Nc1n[nH]c2cc(-c3cccc(F)c3)ccc12)C1CC1 [SB-735464],%Inh,PRKCI,0%
same,%Inh,PRKCQ,5%
same,%Inh,PRKD1,0%
same,%Inh,PRKD2,0%
same,%Inh,PRKD3,1%
same,%Inh,PRKG1,16%
same,%Inh,PRKG2,0%
same,%Inh,PRKR,0%
same,%Inh,PRKX,0%
same,%Inh,PRP4,7%
same,%Inh,PYK2,0%
same,%Inh,QSK,28%
same,%Inh,RAF1,15%
same,%Inh,RET,0%
same,%Inh,RIOK1,66%
same,%Inh,RIOK2,40%
same,%Inh,RIOK3,0%
same,%Inh,RIPK1,38%
same,%Inh,RIPK2,0%
same,%Inh,RIPK4,18%
Cc1cccc(-c2nc(-c3ccc(S(C)(=O)=O)cc3)sc2-c2ccncc2)c1,%Inh,PRKCI,0%
same,%Inh,PRKCQ,9%
same,%Inh,PRKD1,0%
same,%Inh,PRKD2,0%
same,%Inh,PRKD3,0%
same,%Inh,PRKG1,0%
same,%Inh,PRKG2,0%
same,%Inh,PRKR,2%
same,%Inh,PRKX,1%
same,%Inh,PRP4,6%
same,%Inh,PYK2,2%
same,%Inh,QSK,8%
same,%Inh,RAF1,25%
same,%Inh,RET,14%
same,%Inh,RIOK1,19%
same,%Inh,RIOK2,27%
same,%Inh,RIOK3,0%
same,%Inh,RIPK1,0%
same,%Inh,RIPK2,59%
same,%Inh,RIPK4,0%
CC(=O)Nc1ccc(COc2ccc(Nc3ccnc4cc(-c5ccccn5)ccc34)cc2)cc1.Cl [GW440148],%Inh,PRKCI,15%
same,%Inh,PRKCQ,0%
same,%Inh,PRKD1,18%
same,%Inh,PRKD2,14%
same,%Inh,PRKD3,0%
same,%Inh,PRKG1,0%
same,%Inh,PRKG2,8%
same,%Inh,PRKR,27%
same,%Inh,PRKX,12%
same,%Inh,PRP4,27%
same,%Inh,PYK2,0%
same,%Inh,QSK,0%
same,%Inh,RAF1,5%
same,%Inh,RET,2%
same,%Inh,RIOK1,13%
same,%Inh,RIOK2,0%
same,%Inh,RIOK3,35%
same,%Inh,RIPK1,22%
same,%Inh,RIPK2,93.2%
same,%Inh,RIPK4,19%
O=C(Nc1cccc(-c2nn3ncccc3c2-c2ccnc(Nc3cccc(C(F)(F)F)c3)n2)c1)c1c(F)cccc1F [GSK299495],%Inh,PRKCI,19%
same,%Inh,PRKCQ,49%
same,%Inh,PRKD1,16%
same,%Inh,PRKD2,0%
same,%Inh,PRKD3,14%
same,%Inh,PRKG1,0%
same,%Inh,PRKG2,0%
same,%Inh,PRKR,0%
same,%Inh,PRKX,0%
same,%Inh,PRP4,71%
same,%Inh,PYK2,23%
same,%Inh,QSK,9%
same,%Inh,RAF1,86%
same,%Inh,RET,64%
same,%Inh,RIOK1,22%
same,%Inh,RIOK2,0%
same,%Inh,RIOK3,0%
same,%Inh,RIPK1,8%
same,%Inh,RIPK2,86%
same,%Inh,RIPK4,15%
NS(=O)(=O)CCc1cccc(Nc2nccc(-c3c(-c4cccc(NC(=O)c5c(F)cccc5F)c4)nn4ccccc34)n2)c1 [GSK336735],%Inh,PRKCI,11%
same,%Inh,PRKCQ,55%
same,%Inh,PRKD1,40%
same,%Inh,PRKD2,12%
same,%Inh,PRKD3,56%
same,%Inh,PRKG1,2%
same,%Inh,PRKG2,0%
same,%Inh,PRKR,0%
same,%Inh,PRKX,13%
same,%Inh,PRP4,18%
same,%Inh,PYK2,29%
same,%Inh,QSK,0%
same,%Inh,RAF1,92.8%
same,%Inh,RET,99.9%
same,%Inh,RIOK1,38%
same,%Inh,RIOK2,17%
same,%Inh,RIOK3,26%
same,%Inh,RIPK1,10%
same,%Inh,RIPK2,97.9%
same,%Inh,RIPK4,4%
